Experimental data reported in PubChem BioAssay (Tox21).
Values without a mark were called inactive. Results filed as inconclusive are left out. Entries that show only a call come without a potency. Calls of active or inactive are those of the source. Unless noted, calls follow the shape of the full dose curve.

Key:
[1] = Nuclear factor erythroid 2-related factor 2/antioxidant responsive element (Nrf2/ARE) small molecule agonists: qHTS cell viability counter screen in human keratinocytes (AID 1919968; active = well fitted curve in the direction sought with a large enough effect in the repeat runs; an effect the other way counts as inactive or inconclusive; also: nearly all actives have a fitted effect of over 55% in size; also: potency is read from the fitted curve at half-maximal effect)
In short: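 HaCaT ARE reporter line, 1,500 cells/well; 5 h settle, 37 C/5% CO2; cpd in DMSO pinned; 23 h exposure; CellTiter-Fluor, 1 h; fluorescence.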

[2] = Nuclear factor erythroid 2-related factor 2/antioxidant responsive element (Nrf2/ARE) small molecule agonists: luciferase reporter gene qHTS assay in human keratinocytes (AID 1919969); also: nearly all actives have a fitted effect of over 35% in size; also: potency is read from the fitted curve at half-maximal effect
[3] = molecular target: Gonadotropin-releasing hormone receptor (Homo sapiens) (UniProt P30968); test: Human gonadotropin-releasing hormone receptor (GnRHR) small molecule agonists, calcium flux assay in GnRHR-HEK293 cells (AID 1920063); also: nearly all actives have a fitted effect of over 35% in size
Gonadotropin-releasing hormone receptor (Homo sapiens), sequence (P30968 whole entry, looked up): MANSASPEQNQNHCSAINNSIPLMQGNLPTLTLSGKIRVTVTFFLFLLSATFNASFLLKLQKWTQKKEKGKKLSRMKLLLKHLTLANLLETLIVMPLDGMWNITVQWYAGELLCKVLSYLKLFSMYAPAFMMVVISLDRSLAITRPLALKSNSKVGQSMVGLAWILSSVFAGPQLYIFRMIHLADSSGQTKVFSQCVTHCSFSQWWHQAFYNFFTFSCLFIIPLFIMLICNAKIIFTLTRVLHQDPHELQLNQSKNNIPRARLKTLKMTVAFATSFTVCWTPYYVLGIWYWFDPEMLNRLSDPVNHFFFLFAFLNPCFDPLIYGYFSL
In short: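 GnRHR-HEK293, 1500 cells/well, 18 h 37 C/5% CO2; Ca dye 1 h 37 C; cpd pinned (DMSO), agonist mode; kinetic FL 480/540, 3 min, 1 s reads; 15 conc, n=3.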

[4] = molecular target: KiSS-1 receptor (Homo sapiens) (UniProt Q969F8); test: Human kisspeptin (KISS1R) small molecule agonists, calcium flux assay in KISS1R-HEK293 cells (AID 1920064; active = well fitted curve in the direction sought with a large enough effect in the repeat runs; an effect the other way counts as inactive or inconclusive)
KiSS-1 receptor (Homo sapiens), sequence (Q969F8 whole entry, looked up): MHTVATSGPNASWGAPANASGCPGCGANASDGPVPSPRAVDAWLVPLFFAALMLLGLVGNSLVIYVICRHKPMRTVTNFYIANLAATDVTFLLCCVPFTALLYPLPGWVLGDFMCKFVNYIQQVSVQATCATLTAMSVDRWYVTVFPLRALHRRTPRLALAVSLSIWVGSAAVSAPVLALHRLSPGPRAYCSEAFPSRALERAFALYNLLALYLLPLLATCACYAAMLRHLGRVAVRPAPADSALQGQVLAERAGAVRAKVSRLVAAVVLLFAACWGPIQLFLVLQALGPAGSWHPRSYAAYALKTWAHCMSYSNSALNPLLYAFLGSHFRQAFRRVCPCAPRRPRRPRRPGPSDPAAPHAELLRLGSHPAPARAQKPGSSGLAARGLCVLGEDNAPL
In short: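 Stable human KISS1R HEK293 line; 18 h plating, 37 C/5% CO2; calcium dye 1 h 37 C; compound pin transfer; kinetic fluorescence Ex/Em 480/540, 3 min.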

[5] = G protein-coupled receptor (GPCR) small molecule agonists, calcium flux assay: HEK293 wild type cell line counter screen (AID 1920065)
In short: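 Kinetic fluorescence at Ex/Em 480/540, recorded every second over 3 min, served as the read-out after compound addition. Each compound was tested at 15 concentrations in triplicate on cells pre-loaded with calcium dye for 1 h.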

[6] = p53 small molecule agonists, cell-based qHTS assay with human liver microsomes: qHTS cell viability counter screen (AID 1963579); also: nearly all actives have a fitted effect of over 45% in size; also: potency is read from the fitted curve at half-maximal effect
In short: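 HLM-supplemented (0.5 mg/mL final) and NADPH-supplemented (0.5 mg/mL final) p53RE-bla cultures, 4,000 cells per well, were dosed with compounds in DMSO for 16 h at 37 C; luminescent ATP detection (CellTiter-Glo, 30 min, room temperature) quantified surviving cells.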

[7] = p53 small molecule agonists, cell-based qHTS assay with rat liver microsomes: qHTS cell viability counter screen (AID 1963580); also: nearly all actives have a fitted effect of over 45% in size; also: potency is read from the fitted curve at half-maximal effect
In short: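 Viability is assessed in parallel with the p53 reporter read: HCT-116 p53RE-bla cells receive compounds plus rat microsomes and NADPH (0.5 mg/mL final apiece), incubate 16 h at 37 C, and then CellTiter-Glo luminescence is recorded.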

[8] = molecular target: 5-hydroxytryptamine receptor 2A (Homo sapiens) (UniProt P28223); test: 5-hydroxytryptamine receptor 2A (HTR2A) small molecule antagonists, cell-based qHTS assay (AID 1963586); also: nearly all actives have a fitted effect of over 45% in size
5-hydroxytryptamine receptor 2A (Homo sapiens), sequence (P28223 whole entry, looked up): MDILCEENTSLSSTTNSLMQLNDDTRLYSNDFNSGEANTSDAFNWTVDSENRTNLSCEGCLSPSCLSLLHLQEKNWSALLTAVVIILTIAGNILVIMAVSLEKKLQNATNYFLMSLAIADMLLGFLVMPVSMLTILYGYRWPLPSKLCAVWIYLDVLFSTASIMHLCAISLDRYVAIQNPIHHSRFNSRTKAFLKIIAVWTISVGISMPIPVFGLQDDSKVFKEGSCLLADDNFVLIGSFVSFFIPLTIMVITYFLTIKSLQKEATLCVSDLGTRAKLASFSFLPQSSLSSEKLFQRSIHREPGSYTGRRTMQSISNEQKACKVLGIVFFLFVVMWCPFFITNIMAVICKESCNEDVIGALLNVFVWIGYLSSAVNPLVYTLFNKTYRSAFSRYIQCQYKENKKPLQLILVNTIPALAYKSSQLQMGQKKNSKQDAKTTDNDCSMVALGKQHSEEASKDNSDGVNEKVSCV
In short: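 Antagonist-mode intracellular calcium assay: DOI (4 nM) added after 5 min compound pre-incubation at room temperature to dye-loaded HTR2A-CHO cells. Fluorescence followed for 3 min, sampled every second.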

[9] = molecular target: 5-hydroxytryptamine receptor 2A (Homo sapiens) (UniProt P28223); test: 5-hydroxytryptamine receptor 2A (HTR2A) small molecule agonists, cell-based qHTS assay (AID 1963587); also: nearly all actives have a fitted effect of over 30% in size
In short: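 CHO cells stably expressing human HTR2A, plated 18 h, loaded with calcium dye 1 h at 37 C. Agonist mode: compounds added and intracellular calcium fluorescence recorded kinetically for 2 min at 1 sec intervals.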

[10] = molecular target: Muscarinic acetylcholine receptor M1 (Homo sapiens) (UniProt P11229); test: Cholinergic receptor muscarinic 1 (CHRM1) small molecule agonists, cell-based qHTS assay (AID 1963589); also: nearly all actives have a fitted effect of over 35% in size
Muscarinic acetylcholine receptor M1 (Homo sapiens), sequence (P11229 whole entry, looked up): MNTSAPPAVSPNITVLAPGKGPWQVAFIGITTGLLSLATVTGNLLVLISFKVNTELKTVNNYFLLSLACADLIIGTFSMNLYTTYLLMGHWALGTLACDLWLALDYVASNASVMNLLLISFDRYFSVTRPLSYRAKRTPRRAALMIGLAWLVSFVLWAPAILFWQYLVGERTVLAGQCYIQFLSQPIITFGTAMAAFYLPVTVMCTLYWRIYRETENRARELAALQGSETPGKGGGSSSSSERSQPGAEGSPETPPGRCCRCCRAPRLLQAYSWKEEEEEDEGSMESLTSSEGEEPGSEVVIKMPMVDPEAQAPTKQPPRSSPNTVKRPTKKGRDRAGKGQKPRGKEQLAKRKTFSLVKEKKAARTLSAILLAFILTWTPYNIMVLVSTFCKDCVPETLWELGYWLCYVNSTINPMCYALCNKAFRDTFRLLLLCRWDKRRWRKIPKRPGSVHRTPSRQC
In short: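 Human M1 in stable CHO line; 18 h plating, 1 h dye load 37 C; cpd added (agonist mode); Ca2+ fluorescence kinetic read, 1 s intervals; 15 conc, 3 runs.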

[11] = cAMP Responsive Elements (CRE) small molecule agonists, cell-based qHTS assay (AID 1963590)
In short: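 HEK 293T CRE-bla, 2,000 cells/well, 18 h preincubation 37 C/5% CO2; cpds (DMSO) pinned, 3 h; LiveBLAzer B/G FRET substrate, 2 h RT.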

[12] = molecular target: D(2) dopamine receptor (Homo sapiens) (UniProt P14416); test: Dopamine D2 receptor (DRD2) small molecule agonists, cell-based qHTS assay (AID 1963594); also: nearly all actives have a fitted effect of over 35% in size
D(2) dopamine receptor (Homo sapiens), sequence (P14416 whole entry, looked up): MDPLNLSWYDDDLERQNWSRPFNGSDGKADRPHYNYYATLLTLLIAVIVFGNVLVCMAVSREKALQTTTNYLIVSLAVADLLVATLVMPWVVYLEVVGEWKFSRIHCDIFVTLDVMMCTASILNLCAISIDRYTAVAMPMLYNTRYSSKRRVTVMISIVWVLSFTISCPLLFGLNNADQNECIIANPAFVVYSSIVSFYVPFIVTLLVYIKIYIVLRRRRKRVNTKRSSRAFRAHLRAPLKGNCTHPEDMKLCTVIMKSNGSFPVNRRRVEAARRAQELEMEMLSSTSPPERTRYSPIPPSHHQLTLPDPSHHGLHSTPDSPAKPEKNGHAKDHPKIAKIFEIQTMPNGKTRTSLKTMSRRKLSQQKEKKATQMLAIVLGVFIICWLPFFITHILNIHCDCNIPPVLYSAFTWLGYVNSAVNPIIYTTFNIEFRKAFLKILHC
In short: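 HEK293 cells stably expressing human DRD2, pre-treated with PDE inhibitor Ro20-1724 (0.1 mM final) and compound 10 min at room temperature, then stimulated with NKH477 (200nM […]) for 30 min. cAMP read by HTRF (665/620 nm).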

[13] = molecular target: D(2) dopamine receptor (Homo sapiens) (UniProt P14416); test: Dopamine D2 receptor (DRD2) small molecule antagonists, cell-based qHTS assay (AID 1963595; active = well fitted inhibition curve with a large enough effect in the signal ratio in the repeat runs, with a control signal flat; the % refers to the signal ratio)
In short: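 Cells were plated and grown for 24 h at 37 °C. Ro20-1724 (0.1 mM final) went in first, then compound for 10 min. NKH477 (200 nM) with quinpirole (12 nM) followed for 30 min at RT, then HTRF detection reagents for 1 h.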

[14] = molecular target: Muscarinic acetylcholine receptor M1 (Homo sapiens) (UniProt P11229); test: Cholinergic receptor muscarinic 1 (CHRM1) small molecule antagonists, cell-based qHTS assay (AID 1963588); also: nearly all actives have a fitted effect of over 40% in size
In short: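 CHRM1-CHO calcium-flux assay, antagonist mode. Cells were seeded 18 h, dye-loaded 1 h at 37 C and given compound for 5 min at RT, then acetylcholine was added at 50nM. FDSS fluorescence was read 3 min; 15 concentrations, three runs.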

[15] = molecular target: Beta-2 adrenergic receptor (Homo sapiens) (UniProt P07550); test: Adrenergic beta2 receptor (ADRB2) small molecule antagonists, cell-based qHTS assay (AID 1963592); also: series mostly up to about 92 µM; nearly all actives have a fitted effect of over 50% in size
Beta-2 adrenergic receptor (Homo sapiens), sequence (P07550 whole entry, looked up): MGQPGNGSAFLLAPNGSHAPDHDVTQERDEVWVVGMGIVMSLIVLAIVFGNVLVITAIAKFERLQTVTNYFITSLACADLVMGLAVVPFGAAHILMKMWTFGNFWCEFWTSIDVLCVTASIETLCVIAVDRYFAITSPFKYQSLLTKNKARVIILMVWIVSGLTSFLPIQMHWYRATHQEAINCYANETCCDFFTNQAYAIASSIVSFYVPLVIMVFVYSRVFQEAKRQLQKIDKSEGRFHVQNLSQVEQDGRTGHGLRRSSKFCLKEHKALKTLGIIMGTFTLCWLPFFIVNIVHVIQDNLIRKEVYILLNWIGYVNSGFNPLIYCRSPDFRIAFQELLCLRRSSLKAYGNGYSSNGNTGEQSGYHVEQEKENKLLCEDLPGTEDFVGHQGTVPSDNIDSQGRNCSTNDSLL
In short: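 Cells (CHO, stable ADRB2 overexpression) incubated 18-20hr at 37C; compounds added from DMSO; agonist mix (1nM isoproterenol, 100uM IBMX, 25uM Ro-20-1724) added; 0.5hr RT; d2-cAMP and anti-cAMP-cryptate added; 1hr RT; 665/615 nm read.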

[16] = molecular target: Beta-2 adrenergic receptor (Homo sapiens) (UniProt P07550); test: Adrenergic beta2 receptor (ADRB2) small molecule agonists, cell-based qHTS assay (AID 1963593);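 also: CHO cells stably overexpressing human ADRB2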
In short: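 CHO cells stably over-expressing ADRB2 were plated overnight at 37C, then dosed with compounds plus a stimulation mix containing 100uM IBMX and 25uM Ro-20-1724 for 0.5hr at room temperature. cAMP was measured by HTRF competition, 1hr.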

[17] = p53 small molecule agonists, cell-based qHTS assay: qHTS cell viability counter screen (AID 1963581); also: nearly all actives have a fitted effect of over 45% in size
In short: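 HCT-116 p53RE-bla cells, 4,000/well, plated 5 h before compound pin transfer; 16 h at 37 C; bla substrate 2 h RT; then CellTiter-Glo, 30 min RT, luminescence.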

[18] = cAMP Responsive Elements (CRE) small molecule antagonists, cell-based qHTS assay (AID 1963591; active = well fitted inhibition curve with a large enough effect in the signal ratio in the repeat runs, not every such curve was filed as active; the % refers to the signal ratio)
In short: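 Beta-lactamase reporter read by FRET substrate (LiveBLAzer B/G) after 2 h at room temperature. CRE-bla HEK293T cells had received compound plus 0.25 uM (final) NKH477 for 3 h at 37 °C.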

SMILES | Potency [1] | Potency [2] | Potency [3] | Potency [4] | Potency [5] | Potency [6] | Potency [7] | Potency [8] | Potency [9] | Potency [10] | Potency [11] | Potency [12] | Potency [13] | Potency [14] | Potency [15] | Potency [16] | Potency [17] | Potency [18]
CCCCCOC(=O)COc1cc(N2C(=O)C3=C(CCCC3)C2=O)c(F)cc1Cl | inactive | 61.1 µM (active) | inactive | inactive | inactive | inactive | inactive | inactive | inactive | inactive | inactive | inactive | inactive |  |  |  |  | 
N#Cc1nc(Cl)c(Cl)c(Cl)c1Cl | 6.11 µM (active) | 2.43 µM (active) | inactive | inactive | inactive | 11.5 µM (active) | 36.3 µM (active) | inactive | inactive | inactive |  | inactive | inactive | inactive | inactive |  |  | 
C=CCc1cc(S(=O)(=O)c2ccc(O)c(CC=C)c2)ccc1O | 61.1 µM (active) | inactive | inactive | inactive | inactive | inactive | inactive | inactive | inactive | inactive | inactive | inactive | inactive |  | inactive |  |  | 
O=C(Nc1cccc(Cl)c1)OCC#CCCl | 17.2 µM (active) | 12.2 µM (active) | inactive | inactive | inactive | inactive | inactive | inactive | inactive | inactive |  | inactive | inactive | inactive | inactive | inactive |  | 
Nc1cccc(O)c1 | inactive | inactive | inactive | inactive | inactive | inactive |  | inactive | inactive | inactive | inactive | inactive | inactive | inactive | inactive | inactive | inactive | inactive
CC(C)CC(C)(C)C | inactive | inactive | inactive | inactive | inactive | inactive | inactive | inactive | inactive | inactive |  | inactive | inactive | inactive | inactive |  |  | 
Cc1ccc(N)cc1O | inactive | 24.3 µM (active) | inactive | inactive | inactive | 40.8 µM (active) | inactive |  | inactive | inactive |  |  |  | inactive |  |  |  | 
CC(CC=O)CCCC(C)(C)O (stereo unspecified) | inactive | inactive | inactive | inactive | inactive | inactive |  | inactive |  | inactive | inactive |  | inactive |  | inactive |  | inactive | inactive
O=C1CCCN1C1CCCCC1 | inactive | inactive | inactive | inactive | inactive | inactive |  | inactive |  | inactive | inactive | inactive | inactive | inactive | inactive |  |  | inactive
O=C(c1ccccc1)C1CCC1 | inactive | inactive | inactive | inactive | inactive |  | inactive | inactive | inactive | inactive | inactive | inactive | inactive | inactive | inactive | inactive | inactive | inactive
OCCc1ccncc1 | inactive | inactive | inactive | inactive | inactive | inactive |  |  | inactive | inactive | inactive | inactive | inactive | inactive | inactive | inactive | inactive | inactive
O=C1Cc2ccccc2N1c1c(Cl)cccc1Cl | inactive | inactive | inactive | inactive | inactive | inactive |  | inactive |  | inactive |  | inactive | inactive | inactive | inactive | inactive |  | 
O=c1cc(O)c(Cl)c[nH]1 | inactive | inactive | inactive | inactive | inactive | inactive |  |  | inactive | inactive | inactive | inactive | inactive | inactive | inactive |  | inactive | inactive
CC(C)C(C)C | inactive | inactive | inactive | inactive | inactive | inactive |  | inactive | inactive | inactive | inactive | inactive |  | inactive | inactive |  | inactive | inactive
CCCCOC(=O)CCC(C)=O | inactive | inactive | inactive | inactive | inactive |  | inactive | inactive | inactive | inactive | inactive | inactive | inactive | inactive | inactive |  | inactive | inactive
N[C@@H]1CONC1=O | inactive | inactive | inactive | inactive | inactive | inactive |  | inactive | inactive | inactive |  | inactive |  | inactive | inactive | inactive | inactive | inactive
